Bioassay records as filed in PubChem.
Hits are enriched below; roughly 12% of the tested compounds scored in any of these assays.
Cycloheximide cs: Cycloheximide Counterscreen for Small Molecule Inhibitors of Shiga Toxin; cell reporter, cycloheximide protein synthesis inhibition counterscreen; max response, %; 300,000 compounds, 12% hits; AID 2314, 2010; in the data active = max response mostly above about 13%, no sharp cut-off; inactive = mostly below about 14%; also: read at 38.3 µM for the half of the compounds with a filed dose
SARS PLP yeast: qHTS of Yeast-based Assay for SARS-CoV PLP | Potency, µM (highest dose often 32.9 µM), hits mostly activators | 330,000 compounds, 0.19% hits | S. cerevisiae expressing SARS-CoV PLpro, growth rescue; also: nearly all actives have a fitted effect of over 55% in size
Shiga inhibitor: A qHTS for Small Molecule Inhibitors of Shiga Toxin | 290,000 compounds, 9.2% hits | inhibition, % at 38.7 µM | AID 2315, 2010 | Vero cells, Shiga toxin protein synthesis inhibition reporter; in the data active = inhibition mostly above about 28%, no sharp cut-off; inactive = mostly below about 43%
NS1 function inh: qHTS Assay for Inhibitors of Influenza NS1 Protein Function; 270,000 compounds, 0.4% hits; Potency, µM (titrated, usually from 46.1 µM); AID 2326, 2010; also: actives are rising curves; nearly all actives have a fitted effect of over 50% in size
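Compounds were scored for reversing the slow growth caused by influenza A NS1 in S. cerevisiae, measured by optical density at 600 nm. Assay medium contained 2% galactose at pH 6.0; NS1-free yeast of the same strain were the positive control.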
Each line names hits and unclear results; the compound was inactive in the other large screens. Unless noted, calls follow the shape of the full dose curve.

CC(C)NC(=O)CC(=O)N/N=C/c1ccccc1F	none
Cc1ccc(CNc2ccc(N3CCOCC3)cc2)s1	Cycloheximide cs 48, Shiga inhibitor 93
CC(C)NCCCOc1ccc(Cl)cc1Br	Cycloheximide cs 31, Shiga inhibitor 36
Cc1ccc(Cn2nc(C(=O)Nc3ccc(Br)cc3)cc2C)cc1	Cycloheximide cs 54, Shiga inhibitor 154
Cc1cccc(N=c2oc3cc(O)ccc3cc2C(N)=O)c1	Cycloheximide cs 27, Shiga inhibitor 39
O=C(Cn1cnc2ccccc21)c1ccccc1	none
CC(C)c1nnc(NC(=O)COc2ccc3ccccc3c2)s1	none
CSc1ccccc1OCc1cc(C(=O)NCc2cccc(C)n2)no1	Cycloheximide cs 80, Shiga inhibitor 99
CC(C)CCNC(=O)CSc1nc2ccccc2s1	none (no result: NS1 function inh)
Cc1ccc2[nH]cc(CCNC(=O)c3ccc4c(c3)OCO4)c2c1	none
COc1ccc2cc(C(=O)N3CCc4ccccc43)[nH]c2c1	Cycloheximide cs 34, Shiga inhibitor 100
Cc1cc(C(=O)N/N=C/c2ccc([N+](=O)[O-])cc2)c2ccccc2n1	none
CCN(CC)c1cc(C)c2cc(NC(=O)CNC(C)=O)ccc2n1	NS1 function inh inconclusive
COc1ccccc1N1CCN(Cc2cc(=O)n3ccsc3n2)CC1	none
CCc1ccc(NC(=O)CSc2ccccn2)cc1	Cycloheximide cs 40 (no result: NS1 function inh)
O=C(N[C@@H](c1ccccc1)[C@H](O)c1ccccc1)[C@@H]1CCCN1C(=O)OCc1ccccc1	none (no result: SARS PLP yeast, NS1 function inh)
COc1ccc(C(=O)COC(=O)c2sc(C)nc2C)cc1OC	none (no result: Cycloheximide cs, Shiga inhibitor, NS1 function inh)
CC1(C)OC(=O)C(=CNn2cnc3ccccc3c2=O)C(=O)O1	Cycloheximide cs 32
CCOc1ccc(N(C(=O)c2cc3ccccc3oc2=O)C2C=CS(=O)(=O)C2)cc1 (stereo not given)	Cycloheximide cs 27.8, Shiga inhibitor 77.9 (no result: NS1 function inh)
N#Cc1ccc(-c2ccc(OCC3CNC(=O)O3)cc2)cc1 (stereo not given)	Cycloheximide cs 47, Shiga inhibitor 65
CCNNC(=O)C(O)(Cc1ccccc1)Cc1ccccc1	none
CNC(=S)N/N=C/c1ccc(N(C)C)cc1	Cycloheximide cs 54, Shiga inhibitor 77
Cc1c(C(=O)N(C)C2CCCCC2)sc2nc3ccc(N)cc3n12	Cycloheximide cs 31, Shiga inhibitor 43 (no result: SARS PLP yeast, NS1 function inh)
CN1C=CC(=C2C(=O)c3ccccc3C2=O)C=C1	Cycloheximide cs 38
CCN(CC(=O)Nc1ccccc1OC)C(=O)CSCc1c(C)noc1C	none
Cc1ccc(N2CC(C(=O)Nc3ccc4c(c3)OCO4)CC2=O)cc1C (stereo not given)	none
CC(=O)Nc1ccc(/C(C)=N/NS(=O)(=O)c2ccccc2)cc1	Cycloheximide cs 22.7
COc1cc(/C=C2\SC(=S)N(NC(=O)c3ccncc3)C2=O)ccc1O	none
O=C(NCCNC(=O)c1ccc([N+](=O)[O-])cc1)c1ccncc1	none (no result: NS1 function inh)
COc1ccc(NC(=S)NC(=O)CC(C)C)c(OC)c1	Cycloheximide cs 21, Shiga inhibitor 50 (no result: NS1 function inh)
COc1ccc(S(=O)(=O)Nc2ccccc2C(=O)N2CCOCC2)cc1Cl	SARS PLP yeast inconclusive
O=C(CCNC(=O)c1ccccc1Cl)NCC1COc2ccccc2O1 (stereo not given)	none (no result: Cycloheximide cs, Shiga inhibitor, NS1 function inh)
Cc1cc(/C=N/NC(=O)c2ccncc2)c(C)n1-c1ccccc1	Cycloheximide cs 26, Shiga inhibitor 23
O=C(N/N=C/C1CCCCC1)c1cc(Cl)ccc1O	Shiga inhibitor 45.3
Cc1cccc2nc3ccccc3nc12	Cycloheximide cs 17 (no result: NS1 function inh)
COc1cccc(C(=O)O/N=C(\N)c2ccc([N+](=O)[O-])cc2)c1OC	Cycloheximide cs 75, Shiga inhibitor 76
COc1ccc(NC(=O)CSc2nccn2Cc2ccco2)cc1	Cycloheximide cs 56.2, Shiga inhibitor 123.8
CCC(C(=O)Nc1cc(C(=O)Nc2cc(C)ccn2)ccc1Cl)c1ccccc1 (stereo not given)	Cycloheximide cs 18.9
Cc1cc(C)c2nc(N3CCC(C(=O)NCCCN4CC(C)CC(C)C4)CC3)sc2c1 (stereo not given)	none (no result: NS1 function inh)
O=C(c1ccco1)N1CCN(S(=O)(=O)c2ccc(Oc3ccccc3)cc2)CC1	none
CC(C)CCNC(=O)/C=C/c1ccc(Br)cc1	Cycloheximide cs 37.3, Shiga inhibitor 99.7
O=C(Nc1ccncc1)C1CC1c1ccccc1 (stereo not given)	none
COc1cccc(CCNS(=O)(=O)CCNC(=O)c2cccc(OC)c2)c1	none (no result: Cycloheximide cs, Shiga inhibitor, NS1 function inh)
CC(C)CCNC(=O)CN(Cc1cccs1)C(=O)CCC(=O)Nc1nccs1	none
CCOC(=O)CCCC(=O)N1CCOCCOCCN(C(=O)CCCC(=O)OCC)CCOCCOCC1	Cycloheximide cs 43, Shiga inhibitor 63
O=C(CSc1nncn1-c1ccccc1)N1CCCC1	none
Cc1cc(C(=O)N2CCCC(N3CCN(c4cccc(Cl)c4)CC3)C2)nn1C (stereo not given)	Cycloheximide cs 18.9
O=C(c1cnc2n(c1=O)CCS2)N1CCN(C(c2ccccc2)c2ccc(Cl)cc2)CC1 (stereo not given)	none
CCCSc1ncnc2c1oc1ccccc12	Cycloheximide cs 25.0
CCOC(=O)c1ccc(S(=O)(=O)N2CCC(C(=O)NCC3CCCCC3)CC2)cc1	none (no result: Cycloheximide cs, Shiga inhibitor, NS1 function inh)
Oc1c(Cl)cc(Cl)cc1CN1CCN(Cc2ccccc2)CC1	Cycloheximide cs 20
Clc1ccccc1N/N=C/c1ccc2c(c1)OCO2	Cycloheximide cs 76, Shiga inhibitor 115
O=S(=O)(c1ccccc1F)N1CCCc2ccccc21	none
CC(C)NC(=O)c1onc(CSc2cccc(F)c2)c1C(=O)O	none
COc1ccc(NC(=O)C2CCCN(C(=O)Nc3ccc(OC)cc3)C2)cc1 (stereo not given)	none
O=C(CSc1ncnc2c1cnn2-c1ccc(F)cc1)NC1CCCC1	none
COc1ccc(C(=O)NNC(=O)c2ccc(C(C)(C)C)cc2)cc1	none (no result: NS1 function inh)
CCc1ccc(NC(=O)CCCN2C(=O)C3CC=CCC3C2=O)cc1 (stereo not given)	Cycloheximide cs 72.3, Shiga inhibitor 97.2
CCc1c(C)sc(NC(=O)c2cc(C)no2)c1C#N	none
C(=C\c1ccccn1)/c1cccnc1	Cycloheximide cs 21, Shiga inhibitor 67
